Measurements published in PubChem BioAssay (NCATS).
Records with an inconclusive call do not appear. Activity calls are given as the source filed them. Calls come from the whole dose curve; as a rule, active = well fitted curve in the direction sought with a large enough effect; inconclusive = small, poorly fitted or top-dose-only effect, or another doubt; inactive = no such curve, though single readings can be large; an effect the other way counts as inactive or inconclusive.

Experiments:
[1] = target: Glutathione peroxidase 1 (Homo sapiens) (UniProt P07203); assay: Primary qHTS Assay for Inhibitors of Recombinant Selenoprotein Glutathione Peroxidase 1 (GPX1) (AID 1845191); note: nearly all actives have a fitted effect of over 65% in size
Sequence of Glutathione peroxidase 1 (Homo sapiens) (P07203 whole entry, looked up): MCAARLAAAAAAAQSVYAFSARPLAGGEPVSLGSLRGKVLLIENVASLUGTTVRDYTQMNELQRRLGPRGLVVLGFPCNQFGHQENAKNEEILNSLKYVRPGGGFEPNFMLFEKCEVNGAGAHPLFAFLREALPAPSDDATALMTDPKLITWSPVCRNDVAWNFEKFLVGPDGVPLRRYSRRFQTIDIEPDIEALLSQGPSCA
Procedure, shortened: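 NADPH consumption tracked by fluorescence at 340/450 nm between t=0 and t=15 min, room temperature. Final mix: 10 nM GPX1, 100 nM glutathione reductase, 1 mM GSH, 0.5 mM NADPH, 0.5 mM cumene hydroperoxide, 0.01% BSA; 30 min compound–enzyme preincubation.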

[2] = target: Phospholipid hydroperoxide glutathione peroxidase GPX4 (Homo sapiens) (UniProt P36969); assay: Primary qHTS Assay for Inhibitors of Recombinant Selenoprotein Glutathione Peroxidase 4 (GPX4) (AID 1845192); note: nearly all actives have a fitted effect of over 65% in size
Sequence of Phospholipid hydroperoxide glutathione peroxidase GPX4 (Homo sapiens) (P36969 whole entry, looked up): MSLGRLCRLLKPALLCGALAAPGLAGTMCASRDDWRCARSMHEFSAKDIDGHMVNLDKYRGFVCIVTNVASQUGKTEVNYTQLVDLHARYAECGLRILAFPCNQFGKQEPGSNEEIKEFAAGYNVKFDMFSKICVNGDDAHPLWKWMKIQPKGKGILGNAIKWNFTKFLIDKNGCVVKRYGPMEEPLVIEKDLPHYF
Procedure, shortened: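 NADPH consumption followed by fluorescence at 340/450 nm, t=0 and after 15 min at room temperature. Reaction started with cumene hydroperoxide (0.5 mM final) after 30 min compound–GPX4 preincubation; final 200 nM GPX4, 100 nM GR, 1 mM GSH, 0.5 mM NADPH.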

[3] = target: Luciferin 4-monooxygenase (Photinus pyralis) (UniProt P08659); assay: Primary firefly luciferase (FLuc) qHTS assay for identification of artifact compounds. (AID 1845220); note: nearly all actives have a fitted effect of over 60% in size
Procedure, shortened: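 Cell-free, 1536-well qHTS. Buffer pH 7.6 with 0.01% Tween-20 and 0.05% BSA; 10 uM D-luciferin, 10 uM ATP; 10 nM P. pyralis luciferase; luminescence after 5 min.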

[4] = Primary fluorescence-based thiol-reactive (MSTI) qHTS assay for identification of artifact compounds. (AID 1845221); note: nearly all actives have a fitted effect of over 65% in size; note: potency is the fitted concentration of half-maximal effect;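 for activity change, negative = thiol reactive: series mostly up to about 54 µM; thiol-reactive compounds lower the probe fluorescence signal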
Procedure, shortened: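 In PBS pH 7.4 with 2% DMSO, each compound met 4 uM MSTI for one hour at ambient temperature, shielded from light, before fluorescence detection.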

C=CC(C)(CC/C=C(\C)C(=O)OC[C@H]1O[C@@H](OC(C)(C=C)CC/C=C(\C)C(=O)O[C@H]2[C@H](O)[C@@H](O)[C@H](OC(C)(C=C)CC/C=C(\C)C(=O)O)O[C@@H]2CO)[C@H](O)[C@@H](O)[C@@H]1O)O[C@@H]1O[C@H](CO)[C@@H](O)[C@H](O)[C@H]1O (some centres undefined)
inactive: Potency [1] | Potency [2] | outcome [3] inactive [at 11.6 µM] | activity change, negative = thiol reactive [4] 79.7% [at 11.5 µM]

O=C(O)[C@H](Cc1ccccc1)Oc1ccc(-c2ccccc2)cc1
inactive: Potency [1] | Potency [2] | Potency [3] | Potency [4]

C[C@]12CC[C@@H]3c4ccc(O)cc4CC[C@H]3[C@@H]1C[C@@H](O[C@@H]1O[C@H](C(=O)O)[C@@H](O)[C@H](O)[C@H]1O)[C@@H]2O
inactive: Potency [1] | Potency [2] | Potency [3] | Potency [4]

COc1ccc(OC2OC(CO[C@@H]3O[C@@H](C)[C@H](O)[C@@H](O)[C@H]3O)C(O)C(O)C2O)cc1OC (some centres undefined)
inactive: Potency [1] | Potency [2] | Potency [3]
active: Potency [4] 2320 nM

COc1cccc(CN(C(=O)CC(C)(C)C)C2CC(C(=O)N3CCNCC3)N(Cc3ccc4c(c3)OCO4)C2)c1 (centres undefined)
inactive: Potency [1] | Potency [2] | Potency [3] | Potency [4]

CC(=O)O[C@H]1[C@H](O[C@H]2CC[C@]34C[C@]35CC[C@]3(C)[C@@H]([C@@]6(C)CC[C@@H](C(C)(C)O)O6)[C@@H](O)C[C@@]3(C)[C@@H]5C[C@H](O[C@@H]3O[C@H](CO)[C@@H](O)[C@H](O)[C@H]3O)[C@H]4C2(C)C)OC[C@@H](OC(C)=O)[C@@H]1O
inactive: Potency [1] | Potency [2] | Potency [3] | Potency [4]
